Reference: article PMC11006913

What was measured:
HOXA7 [1] = target: HOXA7 (Homo sapiens, UniProt P31268 116-202); test: PBM; 200 nM protein, PBS; details: dsDNA, one strand shown
HOXA7 [2] = target: HOXA7 (Homo sapiens, UniProt P31268 116-202, W177C); test: PBM; 200 nM protein, PBS; details: dsDNA, one strand shown
Sequence of HOXA7 (Homo sapiens, UniProt P31268 116-202, W177C) (P31268 116-202 W177C): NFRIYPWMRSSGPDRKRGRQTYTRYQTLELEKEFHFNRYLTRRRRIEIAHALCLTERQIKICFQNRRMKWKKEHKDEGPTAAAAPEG

Sequence of HOXA7 (Homo sapiens, UniProt P31268 116-202) (P31268 116-202): as the sequence (P31268 116-202 W177C) above, with C62W counted along it

| Sequence | binding signal (HOXA7 [1]) | binding signal (HOXA7 [2]) |
| --- | --- | --- |
| TAATTCAA | 9.8 upbm affinity estimate (log intensity, higher = more binding, comparable within an allelic series) | 8.74 upbm affinity estimate (log intensity, higher = more binding, comparable within an allelic series) |
| CGGGTGCC | 8.6 upbm affinity estimate (log intensity, higher = more binding, comparable within an allelic series) | 8.41 upbm affinity estimate (log intensity, higher = more binding, comparable within an allelic series) |
| AAGGCTAC | 8.53 upbm affinity estimate (log intensity, higher = more binding, comparable within an allelic series) | 8.49 upbm affinity estimate (log intensity, higher = more binding, comparable within an allelic series) |
| AGGAGCCT | 8.33 upbm affinity estimate (log intensity, higher = more binding, comparable within an allelic series) | 8.35 upbm affinity estimate (log intensity, higher = more binding, comparable within an allelic series) |
| CGCTGAAG | 8.52 upbm affinity estimate (log intensity, higher = more binding, comparable within an allelic series) | 8.44 upbm affinity estimate (log intensity, higher = more binding, comparable within an allelic series) |
| AAGCGGCG | 8.49 upbm affinity estimate (log intensity, higher = more binding, comparable within an allelic series) | 8.33 upbm affinity estimate (log intensity, higher = more binding, comparable within an allelic series) |
| AGAAGGCG | 8.35 upbm affinity estimate (log intensity, higher = more binding, comparable within an allelic series) | 8.41 upbm affinity estimate (log intensity, higher = more binding, comparable within an allelic series) |
| CTGGATGC | 8.4 upbm affinity estimate (log intensity, higher = more binding, comparable within an allelic series) | 8.44 upbm affinity estimate (log intensity, higher = more binding, comparable within an allelic series) |
| CCGTAATA | 10.2 upbm affinity estimate (log intensity, higher = more binding, comparable within an allelic series) | 8.79 upbm affinity estimate (log intensity, higher = more binding, comparable within an allelic series) |
| GGCCTGAA | 8.61 upbm affinity estimate (log intensity, higher = more binding, comparable within an allelic series) | 8.38 upbm affinity estimate (log intensity, higher = more binding, comparable within an allelic series) |
| TACGTTAA | 9.58 upbm affinity estimate (log intensity, higher = more binding, comparable within an allelic series) | 8.79 upbm affinity estimate (log intensity, higher = more binding, comparable within an allelic series) |
| CAGCGTGG | 8.45 upbm affinity estimate (log intensity, higher = more binding, comparable within an allelic series) | 8.4 upbm affinity estimate (log intensity, higher = more binding, comparable within an allelic series) |
| CACCGCTA | 8.52 upbm affinity estimate (log intensity, higher = more binding, comparable within an allelic series) | 8.43 upbm affinity estimate (log intensity, higher = more binding, comparable within an allelic series) |
| GAGCCAGC | 8.52 upbm affinity estimate (log intensity, higher = more binding, comparable within an allelic series) | 8.41 upbm affinity estimate (log intensity, higher = more binding, comparable within an allelic series) |
| GCAGGTCC | 8.46 upbm affinity estimate (log intensity, higher = more binding, comparable within an allelic series) | 8.46 upbm affinity estimate (log intensity, higher = more binding, comparable within an allelic series) |
| AGCGCCGA | 8.38 upbm affinity estimate (log intensity, higher = more binding, comparable within an allelic series) | 8.29 upbm affinity estimate (log intensity, higher = more binding, comparable within an allelic series) |
| CGCGTTTC | 8.49 upbm affinity estimate (log intensity, higher = more binding, comparable within an allelic series) | 8.39 upbm affinity estimate (log intensity, higher = more binding, comparable within an allelic series) |
| CATTTTAA | 9.97 upbm affinity estimate (log intensity, higher = more binding, comparable within an allelic series) | 8.79 upbm affinity estimate (log intensity, higher = more binding, comparable within an allelic series) |
| CACATAAC | 9.46 upbm affinity estimate (log intensity, higher = more binding, comparable within an allelic series) | 8.81 upbm affinity estimate (log intensity, higher = more binding, comparable within an allelic series) |
| CCATGCTC | 8.55 upbm affinity estimate (log intensity, higher = more binding, comparable within an allelic series) | 8.51 upbm affinity estimate (log intensity, higher = more binding, comparable within an allelic series) |
| ACAGCGAG | 8.39 upbm affinity estimate (log intensity, higher = more binding, comparable within an allelic series) | 8.41 upbm affinity estimate (log intensity, higher = more binding, comparable within an allelic series) |
| AGAAGAAA | 8.53 upbm affinity estimate (log intensity, higher = more binding, comparable within an allelic series) | 8.55 upbm affinity estimate (log intensity, higher = more binding, comparable within an allelic series) |
| CGGAAGGC | 8.5 upbm affinity estimate (log intensity, higher = more binding, comparable within an allelic series) | 8.35 upbm affinity estimate (log intensity, higher = more binding, comparable within an allelic series) |
| CCATTATA | 11.2 upbm affinity estimate (log intensity, higher = more binding, comparable within an allelic series) | 8.97 upbm affinity estimate (log intensity, higher = more binding, comparable within an allelic series) |
| GCAAGCGA | 8.55 upbm affinity estimate (log intensity, higher = more binding, comparable within an allelic series) | 8.45 upbm affinity estimate (log intensity, higher = more binding, comparable within an allelic series) |
| GCAAGCTA | 8.39 upbm affinity estimate (log intensity, higher = more binding, comparable within an allelic series) | 8.42 upbm affinity estimate (log intensity, higher = more binding, comparable within an allelic series) |
| TCATTTCA | 9.51 upbm affinity estimate (log intensity, higher = more binding, comparable within an allelic series) | 8.76 upbm affinity estimate (log intensity, higher = more binding, comparable within an allelic series) |
| GACAGCGA | 8.31 upbm affinity estimate (log intensity, higher = more binding, comparable within an allelic series) | 8.41 upbm affinity estimate (log intensity, higher = more binding, comparable within an allelic series) |
| AAAATGAC | 10 upbm affinity estimate (log intensity, higher = more binding, comparable within an allelic series) | 8.89 upbm affinity estimate (log intensity, higher = more binding, comparable within an allelic series) |
